Molecules are shown by their SMILES. Results filed as inconclusive are left out. A structure can be active in one record and inactive in another. Calls of active or inactive are those of the source. Unless noted, calls come from the whole dose curve; as a rule, active = well fitted curve in the direction sought with a large enough effect; inconclusive = small, poorly fitted or top-dose-only effect, or another doubt; inactive = no such curve, though single readings can be large; an effect the other way counts as inactive or inconclusive.

Potency and outcome data for 8 compounds are collected here from PubChem BioAssay (NCATS).

In assay [1] the target is Ferritin light chain (Equus caballus) (UniProt P02791). Kind of assay: qHTS Validation Assay for Identification of Novel General Anesthetics (AID 2323). Note: series mostly up to about 77 µM. In short, it runs like this: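 Normalized fluorescence response, scaled between free 1-AMA and 1-AMA/apoferritin complex, fitted to a four-parameter Hill equation for concentration-effect values. Binding mix: 10 uM horse-spleen apoferritin, 50% saturated 1-AMA in PBS; read 380/535 nm after 10 min.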
Sequence of Ferritin light chain (Equus caballus) (P02791 2-175 limits assumed): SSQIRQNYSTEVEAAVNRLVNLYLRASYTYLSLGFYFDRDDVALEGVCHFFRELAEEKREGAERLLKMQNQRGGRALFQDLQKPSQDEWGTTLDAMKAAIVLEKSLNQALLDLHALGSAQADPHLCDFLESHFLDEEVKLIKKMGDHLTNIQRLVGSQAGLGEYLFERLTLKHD

In assay [2] the target is ATP-dependent DNA helicase Q1 (Homo sapiens) (UniProt P46063). Kind of assay: qHTS Validation Assay for Inhibitors of RecQ-Like Dna Helicase 1 (RECQ1) (AID 2353). In short, it runs like this: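 50 nM RECQ1T1 preincubated 15 min with compound in Tris pH 8.0 buffer with MgCl2, DTT, Tween-20 and 2.5 ug/ml poly(dI-dC); started with 200 nM TAMRA/BHQ-2 forked duplex and 2 mM ATP. Unwinding read as fluorescence (525/598 nm), two reads 2 h apart.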
Sequence of ATP-dependent DNA helicase Q1 (Homo sapiens) (P46063 whole entry, looked up): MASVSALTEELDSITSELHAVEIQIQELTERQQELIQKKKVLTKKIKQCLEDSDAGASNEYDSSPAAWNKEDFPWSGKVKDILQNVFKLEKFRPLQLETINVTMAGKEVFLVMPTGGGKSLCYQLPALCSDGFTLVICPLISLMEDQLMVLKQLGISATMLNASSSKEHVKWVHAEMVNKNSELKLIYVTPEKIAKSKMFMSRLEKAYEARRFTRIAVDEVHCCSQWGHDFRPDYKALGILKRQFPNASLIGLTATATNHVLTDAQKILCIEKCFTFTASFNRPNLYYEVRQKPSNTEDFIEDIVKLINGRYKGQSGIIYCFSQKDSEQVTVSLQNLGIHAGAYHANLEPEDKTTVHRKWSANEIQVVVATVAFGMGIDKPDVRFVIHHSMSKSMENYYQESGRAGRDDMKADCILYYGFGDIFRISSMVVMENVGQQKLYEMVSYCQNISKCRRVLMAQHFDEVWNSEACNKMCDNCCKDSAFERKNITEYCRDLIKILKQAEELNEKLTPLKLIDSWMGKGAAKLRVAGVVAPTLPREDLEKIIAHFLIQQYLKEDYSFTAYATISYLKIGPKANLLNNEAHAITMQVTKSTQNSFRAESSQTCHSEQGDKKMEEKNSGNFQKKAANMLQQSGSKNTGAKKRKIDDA
For orientation: Quantitative high-throughput screening tests each substance at several concentrations.

A short description of assay [3]: Cytometric Cell-Based qHTS for Inhibitors of the mTORC1 Signaling Pathway in MEF (Tsc2-/-, p53-/-) Cells (AID 2660).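 Note: percent of cells above a phospho-rpS6 to PI ratio cutoff in each well; series mostly up to about 38 µM.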 Put shortly:
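Tsc2-/-, p53-/- MEFs (empty vector) exposed to compound 24 h at 37 C, fixed, stained with Alexa-488 anti-phospho-rpS6 Ser235/236 and propidium iodide. Acumen laser scanning; phospho-S6/PI ratio thresholded against 7.5 nM rapamycin, reported as % positive cells.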

A short description of assay [4]: High Content Imaging Cell-Based qHTS for Inhibitors of the mTORC1 Signaling Pathway in MEF (Tsc2-/-, p53-/-) Cells (AID 2666).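 Note: percent of cells scored positive for phospho-rpS6 Ser235/236 immunostaining by imaging.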 Put shortly:
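Cells were plated, dosed with compound after 24 hrs, and incubated another 24 hrs at 37 degree Celsius. Fixed cells were immunostained for phospho-rpS6 Ser235/236 and counterstained, and the normalized signal was scored as % active cells against rapamycin and DMSO controls.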

Assay [5] can be described thus: High Content Imaging Cell-Based qHTS for Inhibitors of the mTORC1 Signaling Pathway in MEF Cells (AID 2667).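 Note: Tsc2-/- p53-/- MEFs stably re-expressing wild-type Tsc2 exposed 24 h; series mostly up to about 38 µM.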 In short, it runs like this: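 Immunofluorescence for rpS6 phosphorylation in MEFs of Tsc2-/-, p53-/- background rescued with WT Tsc2. Compound exposure lasted 24 hrs. Inhibition was scored against rapamycin-treated control wells.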
Assay [6] can be described thus: Cytometry Cell-Based qHTS for Inhibitors of the mTORC1 Signaling Pathway in MEF cells (AID 2668).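 Note: Tsc2-/- p53-/- mouse embryonic fibroblasts stably re-expressing wild-type Tsc2; percent cells positive for phospho-rpS6 Ser235/236 relative to propidium iodide stain; series mostly up to about 38 µM.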 Put shortly: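 In MEFs grown in DMEM + 10% FBS, a 24 hrs compound exposure preceded imaging of phospho-rpS6 Ser235/236 by laser-scanning cytometry.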
Assay [7] in a line: Validation screen for small molecules that induce DNA re-replication in MCF 10A normal breast cells (AID 463097). Note: nearly all actives have a fitted effect of over 60% in size. In short, it runs like this: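 Following 48 hr compound incubation (37 C, 5% CO2), MCF 10A cells receive Hoechst for 40 min at 37 C. Nuclei are then scanned (excitation 405 nm, emission 500-530 nm) for total fluorescence intensity.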
In assay [8] the target is Ubiquitin carboxyl-terminal hydrolase 2 (Homo sapiens) (UniProt O75604). Kind of assay: qHTS Validation Assay for Inhibitors of Ubiquitin-specific Protease USP2a Using CHOP2 as the Reporter (AID 463106). In short, it runs like this: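 10nM USP2 core + cpd, 30min RT; add 25nM Ub-CHOP2/25nM substrate; 60min RT; FI 485/531nm. Buffer Tris pH 8.0, CaCl2, BME, CHAPS. Norm. to NEM = 100% inhibition; time-zero read flags fluorescent artifacts.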
Sequence of Ubiquitin carboxyl-terminal hydrolase 2 (Homo sapiens) (O75604 whole entry, looked up): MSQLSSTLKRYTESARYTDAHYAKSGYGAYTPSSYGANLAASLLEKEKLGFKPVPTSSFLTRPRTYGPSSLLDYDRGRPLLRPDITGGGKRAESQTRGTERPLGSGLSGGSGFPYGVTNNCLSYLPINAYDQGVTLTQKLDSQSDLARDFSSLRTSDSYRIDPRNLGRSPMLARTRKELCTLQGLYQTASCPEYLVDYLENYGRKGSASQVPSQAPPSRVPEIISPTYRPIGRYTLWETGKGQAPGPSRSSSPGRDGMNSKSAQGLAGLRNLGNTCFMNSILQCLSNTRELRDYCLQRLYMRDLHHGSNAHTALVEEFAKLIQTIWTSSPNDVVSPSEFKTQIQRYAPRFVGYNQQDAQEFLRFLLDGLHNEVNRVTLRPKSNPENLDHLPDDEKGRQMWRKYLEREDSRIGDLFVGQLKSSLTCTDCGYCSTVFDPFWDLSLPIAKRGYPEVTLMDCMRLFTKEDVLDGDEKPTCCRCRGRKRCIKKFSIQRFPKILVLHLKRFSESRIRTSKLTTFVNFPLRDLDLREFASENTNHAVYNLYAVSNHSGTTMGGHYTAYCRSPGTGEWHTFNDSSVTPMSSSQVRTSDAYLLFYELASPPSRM

The target in assay [9] is DNA polymerase III PolC-type (Bacillus subtilis (strain 168)) (UniProt P13267). Kind of assay: qHTS Validation Assay for the Inhibitors of DNA Replication in Gram-Positive Bacteria (AID 485295).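 Note: reconstituted holoenzyme with PolC plus beta clamp SSB and primase; PicoGreen fluorescence of double-stranded DNA made on primed circular M13 template; series mostly up to about 57 µM.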 In short, it runs like this: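 Inhibition of DNA synthesis by the reconstituted PolC holoenzyme, monitored through PicoGreen staining of dsDNA formed from ssM13Gori, dNTPs and NTPs, with compound preincubation and room-temperature reaction.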

Assay [10] concerns the target Tumor susceptibility gene 101 protein (Homo sapiens) (UniProt Q99816). Kind of assay: qHTS Validation Assay for Iinhibitors of HIV-1 Budding by Blocking the Interaction of PTAP/TSG101 (AID 485342; calls by dose curve). In short, it runs like this:
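Compound wells held the Tsg101 binding domain (10 uM) and a FITC-conjugated PTAP peptide (50 nM) in buffer at pH 7.5 containing 0.15 M NaCl and 0.01% Tween 20; polarization was recorded after 20 min, r.t.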

A short description of assay [11]: qHTS Validation Assay to Find Inhibitors of Chronic Active B-Cell Receptor Signaling (AID 485345; active = well fitted curve in the direction sought with a large enough effect in the main read-out, with a control signal flat, not every such curve was filed as active). In short, it runs like this: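 Read-out: ratio of filter-corrected green (IkappaBalpha fusion) to red (native) luciferase signal in doxycycline-induced TMD8 cells after 4 h at 37C. Titration spanned 46 uM–3 nM; Data were normalised to basal cells and 10 uM MG-132 wells.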

Assay [12] deals with Beta-2 adrenergic receptor (Homo sapiens) (UniProt P07550). Kind of assay: qHTS validation assay of beta-arrestin-biased ligands of beta2-adrenergic receptor (AID 485366). Put shortly: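 Tango cells expressing recombinant beta2-AR and beta-arrestin with tTA-driven luciferase, in DMEM with 1% FBS. Compounds were titrated up to 46 microM for 18 hr at 37 degrees C. Luminescence was read 15 min after substrate; curves were fitted and class-assigned.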
Sequence of Beta-2 adrenergic receptor (Homo sapiens) (P07550 whole entry, looked up): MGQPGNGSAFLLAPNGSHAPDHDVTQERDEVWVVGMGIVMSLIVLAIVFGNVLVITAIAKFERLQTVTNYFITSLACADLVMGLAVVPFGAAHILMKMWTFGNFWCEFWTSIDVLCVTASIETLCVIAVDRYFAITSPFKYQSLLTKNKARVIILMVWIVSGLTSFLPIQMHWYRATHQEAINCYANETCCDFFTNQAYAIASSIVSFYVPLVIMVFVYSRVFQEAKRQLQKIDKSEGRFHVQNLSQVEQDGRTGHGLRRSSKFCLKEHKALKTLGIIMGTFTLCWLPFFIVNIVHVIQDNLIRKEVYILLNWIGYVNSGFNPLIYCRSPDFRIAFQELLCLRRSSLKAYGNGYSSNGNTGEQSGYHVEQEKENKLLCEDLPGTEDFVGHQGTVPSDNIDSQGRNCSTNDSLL

A short description of assay [13]: Quantitative high throughput screen for delayed death inhibitors of the malarial parasite plastid, 96 hour incubation (AID 488745).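 Note: luciferase-expressing P. falciparum in erythrocytes at 2% hematocrit and 0.1% parasitemia; series mostly up to about 29 µM; nearly all actives have a fitted effect of over 70% in size.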 Put shortly:
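Infected erythrocytes were added to compound in Albumax-supplemented RPMI 1640 at 0.1% parasitemia and 2% hematocrit (final), incubated 96 h at 37 C under 5% CO2, then luciferase reagent was added and luminescence measured.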

Assay [14] can be described thus: Quantitative high throughput screen for delayed death inhibitors of the malarial parasite plastid, 48 hour incubation (AID 488752). Note: nearly all actives have a fitted effect of over 65% in size. In short, it runs like this:
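Readout is firefly luciferase luminescence from a reporter integrated into the parasite genome, with lower signal taken as inhibited growth. Infected red cells (0.1% parasitemia, 2% hematocrit final) are cultured with compound for one 48 h cycle at 37 C.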

The target of assay [15] is Thioredoxin reductase 1, cytoplasmic (Rattus norvegicus) (UniProt O89049). As to the kind of experiment: qHTS Assay for Substrates of Mammalian Selenoprotein Thioredoxin Reductase 1 (TrxR1) (AID 488772).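 Note: NADPH fluorescence in the first read after selenite addition and not the 8 min delta; series mostly up to about 57 µM; a drop in NADPH fluorescence below the no-compound background marks a TrxR1 substrate.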 In short, it runs like this: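 Quantitative HTS in Tris-HCl buffer at pH 7.5 with EDTA and Tween-20, using rat TrxR1, 400 uM NADPH and 400 uM selenite (final). A fall in initial NADPH fluorescence relative to background marked substrate behaviour.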
Sequence of Thioredoxin reductase 1, cytoplasmic (Rattus norvegicus) (O89049 whole entry, looked up): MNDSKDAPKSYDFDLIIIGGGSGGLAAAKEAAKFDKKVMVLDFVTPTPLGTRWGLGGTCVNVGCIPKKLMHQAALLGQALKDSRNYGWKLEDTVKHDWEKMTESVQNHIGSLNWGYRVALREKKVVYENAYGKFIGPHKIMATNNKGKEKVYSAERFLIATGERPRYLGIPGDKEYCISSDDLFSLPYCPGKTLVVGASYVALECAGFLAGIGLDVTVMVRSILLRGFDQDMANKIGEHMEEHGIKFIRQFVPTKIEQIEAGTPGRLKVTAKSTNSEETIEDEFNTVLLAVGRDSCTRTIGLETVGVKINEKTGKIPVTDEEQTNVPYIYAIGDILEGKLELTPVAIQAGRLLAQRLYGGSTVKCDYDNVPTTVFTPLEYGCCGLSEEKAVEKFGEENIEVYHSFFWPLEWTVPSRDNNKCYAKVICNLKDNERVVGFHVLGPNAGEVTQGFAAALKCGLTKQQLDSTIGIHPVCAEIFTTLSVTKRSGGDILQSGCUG

For assay [16] the target is unchanged. As to the kind of experiment: qHTS Assay for Inhibitors of Mammalian Selenoprotein Thioredoxin Reductase 1 (TrxR1) (AID 488773).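 Note: drop in NADPH fluorescence over an 8 min run after selenite addition; series mostly up to about 57 µM; nearly all actives have a fitted effect of over 40% in size.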 Particulars: Potency: inhibition. Put shortly:
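Steps: enzyme (90 nM) plus NADPH (400 uM final), 5 min at ~22 deg C; compound added, 15 min; selenite (400 uM final) added; fluorescence followed for 8 min. Concentration-response curves derived from the normalized delta values.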

Assay [17] deals with Flap endonuclease 1 (Homo sapiens) (UniProt P39748). As to the kind of experiment: qHTS Validation Assay for the Inhibitors of Human Flap endonuclease 1 (FEN1) (AID 488816). Put shortly: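 Readings taken at 0 and 15 min after starting the reaction with 50 nM (final) substrate supplied the signal. Compounds had first sat with 10 nM FEN1 reagent for 15 min at room temperature. Values come from Hill-equation concentration-response fits.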
Sequence of Flap endonuclease 1 (Homo sapiens) (P39748 whole entry, looked up): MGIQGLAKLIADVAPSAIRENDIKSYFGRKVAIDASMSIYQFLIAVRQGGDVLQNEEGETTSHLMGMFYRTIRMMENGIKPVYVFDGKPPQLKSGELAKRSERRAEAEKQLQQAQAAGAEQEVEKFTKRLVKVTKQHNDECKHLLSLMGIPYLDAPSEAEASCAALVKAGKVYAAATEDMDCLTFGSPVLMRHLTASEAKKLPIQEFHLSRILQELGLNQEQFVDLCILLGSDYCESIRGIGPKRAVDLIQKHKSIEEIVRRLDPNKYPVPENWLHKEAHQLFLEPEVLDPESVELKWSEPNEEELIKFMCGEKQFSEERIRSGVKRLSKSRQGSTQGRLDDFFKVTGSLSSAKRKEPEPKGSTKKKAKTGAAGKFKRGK

In assay [18] the target is M-phase phosphoprotein 8 (Homo sapiens) (UniProt Q99549). As to the kind of experiment: qHTS Validation Assay for Inhibitors for MPP8 Chromodomain Interactions with Methylated Histone Tails (AID 488949). Note: nearly all actives have a fitted effect of over 55% in size. Note: potency is the fitted concentration of half-maximal effect. Put shortly: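 Chemiluminescent proximity assay: histidine-tag capture via nickel acceptor beads, biotin peptide via streptavidin donor beads. Protein and peptide each at 50 nM, pH 7.4, with 30 min incubations at room temperature for complex formation, compound exposure and bead binding.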
Sequence of M-phase phosphoprotein 8 (Homo sapiens) (Q99549 whole entry, looked up): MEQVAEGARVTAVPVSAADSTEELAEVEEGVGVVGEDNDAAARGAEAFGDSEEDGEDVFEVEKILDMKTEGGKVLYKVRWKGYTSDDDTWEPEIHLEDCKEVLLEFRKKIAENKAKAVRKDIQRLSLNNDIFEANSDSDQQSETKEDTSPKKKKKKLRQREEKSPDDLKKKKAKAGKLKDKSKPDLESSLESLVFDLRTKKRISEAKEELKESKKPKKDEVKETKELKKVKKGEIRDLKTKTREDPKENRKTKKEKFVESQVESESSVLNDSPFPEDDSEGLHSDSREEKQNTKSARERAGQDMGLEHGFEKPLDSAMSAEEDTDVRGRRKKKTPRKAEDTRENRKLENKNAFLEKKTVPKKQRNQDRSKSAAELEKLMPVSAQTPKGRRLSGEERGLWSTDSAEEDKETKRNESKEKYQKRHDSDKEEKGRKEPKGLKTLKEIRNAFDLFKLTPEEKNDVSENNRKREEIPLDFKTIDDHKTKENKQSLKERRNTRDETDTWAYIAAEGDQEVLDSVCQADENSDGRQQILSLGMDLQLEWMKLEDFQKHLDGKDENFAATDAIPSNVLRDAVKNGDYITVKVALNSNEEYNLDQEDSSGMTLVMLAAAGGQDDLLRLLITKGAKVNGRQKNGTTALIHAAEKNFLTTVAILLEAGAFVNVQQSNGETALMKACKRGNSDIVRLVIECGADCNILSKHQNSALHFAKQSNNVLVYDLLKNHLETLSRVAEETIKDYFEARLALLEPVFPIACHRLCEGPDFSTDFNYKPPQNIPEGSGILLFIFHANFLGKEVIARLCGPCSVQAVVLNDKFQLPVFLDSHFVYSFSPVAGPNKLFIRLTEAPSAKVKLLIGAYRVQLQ

The target in assay [19] is ATP-dependent 6-phosphofructokinase (Trypanosoma brucei brucei) (UniProt O15648). As to the kind of experiment: qHTS Validation Assay to Find Inhibitors of T. brucei phosphofructokinase (AID 485368). In short, it runs like this: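 Activity was read as ADP production by luminescence (ADP-Glo) after 45 min at room temperature. The enzyme was 1.25nM PFK in 0.1M TEA pH 8.0 with 0.5 mM F6P, 0.1mM ATP and 5 mM MgCl2. Compounds were titrated up to 57 uM and % activity normalized to no-enzyme and full-enzyme controls.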
Sequence of ATP-dependent 6-phosphofructokinase (Trypanosoma brucei brucei) (O15648 whole entry, looked up): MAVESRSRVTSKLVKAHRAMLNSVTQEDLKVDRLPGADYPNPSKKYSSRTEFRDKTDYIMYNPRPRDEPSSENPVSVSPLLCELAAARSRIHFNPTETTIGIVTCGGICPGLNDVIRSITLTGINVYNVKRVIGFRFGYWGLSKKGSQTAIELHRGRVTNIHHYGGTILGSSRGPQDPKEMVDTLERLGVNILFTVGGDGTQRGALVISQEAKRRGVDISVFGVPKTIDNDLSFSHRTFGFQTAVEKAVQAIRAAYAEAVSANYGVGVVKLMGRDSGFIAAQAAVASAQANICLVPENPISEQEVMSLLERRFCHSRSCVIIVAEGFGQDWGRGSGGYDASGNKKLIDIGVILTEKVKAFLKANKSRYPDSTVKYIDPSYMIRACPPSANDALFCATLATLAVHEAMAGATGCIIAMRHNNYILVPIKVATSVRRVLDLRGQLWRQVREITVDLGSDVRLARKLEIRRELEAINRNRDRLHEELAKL

Sequence of Tumor susceptibility gene 101 protein (Homo sapiens) (Q99816 whole entry, looked up, the tested form may be a part): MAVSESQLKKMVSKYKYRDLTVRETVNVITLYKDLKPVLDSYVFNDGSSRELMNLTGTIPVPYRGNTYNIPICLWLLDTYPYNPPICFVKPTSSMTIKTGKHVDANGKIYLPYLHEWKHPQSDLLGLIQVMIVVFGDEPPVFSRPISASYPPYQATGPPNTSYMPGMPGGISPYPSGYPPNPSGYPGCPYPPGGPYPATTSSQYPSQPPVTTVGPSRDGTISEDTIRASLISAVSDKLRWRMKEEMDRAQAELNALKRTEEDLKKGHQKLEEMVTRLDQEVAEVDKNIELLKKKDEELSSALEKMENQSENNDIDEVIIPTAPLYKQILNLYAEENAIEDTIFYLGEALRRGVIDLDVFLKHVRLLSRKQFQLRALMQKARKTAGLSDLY

Consider `COc1ccc2[nH]cc(CCNC(C)=O)c2c1`, for which the Potency result in assay [1], in assay [2], in [4], in assay [5], in [6] and in assay [7] was “inactive” each time. Besides, the Potency entry in assay [8], in assay [9], in assay [11], in assay [13], in [14] and in assay [16] was “inactive” throughout. Further, the Potency entry in assay [17] and in [18] was “inactive” in each case. Besides, the result in assay [3], in [10], in assay [12] and in assay [15] was inactive.

As to `Cn1ccc2cc3c(cc21)CCN3C(=O)Nc1cccnc1`, the Potency result in assay [1], in [2], in [4], in [6], in [7] and in [8] was “inactive” each time. Also, the Potency entry in [9] and in [16] was “inactive” each time. Besides, the compound was called inactive in [3], in assay [10], in assay [12] and in assay [15]. For the same compound, the Potency in [18] was 39.8 µM (active) and inactive.

Turning to `Nc1nnc(-c2cccc(Cl)c2Cl)c(N)n1`, the Potency result in assay [1], in [2], in assay [4], in assay [6], in assay [7] and in assay [9] was “inactive” each time. Besides, the Potency entry in [11], in [19], in assay [13], in assay [14], in assay [16] and in [17] was “inactive” throughout. Besides, the Potency result in [18] was “inactive”. Also, the compound was classed as inactive in [3], in assay [10] and in [12].

As for `NC12CC3CC(CC(C3)C1)C2`, the Potency entry in assay [1], in [2], in assay [4], in [6], in assay [7] and in assay [8] was “inactive” throughout. Besides, the Potency result in [9], in assay [11], in assay [13], in assay [14], in assay [16] and in assay [18] was “inactive” each time. For the same compound, the compound was classed as inactive in assay [3], in assay [10], in [12] and in assay [15].

On to `NCCS(=O)(=O)O`, for which the Potency entry in assay [1], in assay [2], in assay [4], in [6], in assay [7] and in assay [8] was “inactive” each time. Also, the Potency entry in assay [9], in [11], in [19], in [13], in [14] and in [16] was “inactive” in each case. Also, the Potency entry in [17] and in [18] was “inactive” each time. Besides, the compound was called inactive in assay [3], in assay [10], in [12] and in [15].

In the case of `CCc1cccc2c3c([nH]c12)C(CC)(CC(=O)O)OCC3` (centres undefined), the Potency entry in assay [1], in assay [2], in assay [4], in assay [6], in assay [7] and in assay [9] was “inactive” in each case. For the same compound, the Potency entry in [11], in assay [13], in assay [14], in [16], in assay [17] and in assay [18] was “inactive” each time. The compound was called inactive in [3], in assay [10], in assay [12] and in [15].

Regarding `COc1ccc(C2CNC(=O)C2)cc1OC1CCCC1` (centres undefined), the Potency result in assay [1], in assay [2], in [4], in [6], in assay [7] and in [8] was “inactive” each time. Moreover, the Potency entry in assay [9], in [19], in assay [13], in assay [14], in [16] and in [17] was “inactive” throughout. Also, the Potency entry in assay [18] is “inactive”. Further, the outcome in [3], in assay [10] and in assay [12] was inactive.

Regarding `CN(C)c1nc(N(C)C)nc(N(C)C)n1`, the Potency entry in assay [1], in [2], in [4], in assay [6], in assay [7] and in [9] was “inactive” each time. Further, the Potency result in assay [11], in assay [19], in [14], in assay [16], in [17] and in assay [18] was “inactive” each time. The call in assay [3], in [10], in assay [12] and in assay [15] was inactive.
